Screening results (PubChem)
FAS TE block = inhibitors of human fatty acid synthase thioesterase domain; P49327; recombinant FAS-TE, OMFH fluorogenic substrate, fluorescence endpoint; inhibition, % at 15 µM; 0.67% of 360,000 active; AID 602261;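 active = compounds whose normalised, plate-corrected inhibition of enzyme fluorescence in the single-dose primary screen is 50% or more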
CendR NRP1 mod = alters CendR peptide binding to human NRP-1 | 0.85% of 360,000 active | inhibition, % at 25 µM | FAM-RPARPAR peptide binding to NRP-1, fluorescence polarization;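 active = inhibition or corrected inhibition above about 18%, plus a signal ratio from 0.5 to 1.5, limit read from the data, passing the limit was not always enough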
NadD block = NadD (S. aureus) enzyme inhibition; purified NadD enzyme, colorimetric absorbance read-out; 0.78% of 360,000 active; inhibition, % at 20 µM; in the data active = inhibition above about 26%
CRFBP-R2 block = blocks CRF-induced signaling of the CRF-BP/CRF-R2 complex | HEK293 CRF-R2/CRF-BP, CRF-induced calcium fluorescence | inhibition, % at 11.8 µM | 0.59% of 350,000 active | AID 588475;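 active = inhibition of the ligand-induced calcium signal above about 50% at the single tested concentration, limit read from the data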
Myeloid diff 2 = myeloid differentiation induction; calls only at 10 µM; 1% of 360,000 active; AID 624256; ER-HoxA9 myeloid progenitors, lysozyme-GFP differentiation, flow cytometry;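 active = normalized GFP-positive differentiation at or above the plate's own cutoff, the solvent-only control mean plus 3 SD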;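 note: cells exposed to compound for four days before flow analysis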
Hits are given with their value; i = inactive; ? = inconclusive; nt = not tested or not shown; + = active, no number; ! = not confirmed by another sample. Compounds with a hit are over-represented: about 3.6% of the library has one in this group of screens.

SMILES	FAS TE block	CendR NRP1 mod	NadD block	CRFBP-R2 block	Myeloid diff 2
COCCN(C(=O)CCC(=O)Nc1nccs1)C(C(=O)NCCC(C)C)c1ccc(OC)cc1 (stereo not drawn)	i	i	i	i	i
CCOC(=O)C(NC(=O)CC(C)C)(Nc1sc(C)c(CC)c1C#N)C(F)(F)F (stereo not drawn)	i	24	i	51	i
COc1ccc(S(=O)(=O)N2CCCCC2c2cc(C(=O)Nc3ccc(OC)cc3C)no2)cc1 (stereo not drawn)	i	45	i	nt	i
Cc1c(NC(=O)c2cnn3c(C(F)(F)F)cc(-c4ccco4)nc23)c(=O)n(-c2ccccc2)n1C	i	23	i	i	i
CCCCn1c(N)c(N(CC(C)C)C(=O)c2cc(Cl)nc3ccccc23)c(=O)[nH]c1=O	i	i	i	i	i
COc1cccc(C(=O)Nc2ccccc2C(=O)N2CCCC2)c1	i	i	i	i	i
Cc1noc(C)c1C(=O)Nc1ccc(F)cc1	i	40.8	i	i	i
CNC(=S)N/N=C/c1c2ccccc2c(Cl)c2ccccc12	i	i	i	i	i
CC(C)(C)NCC(O)COc1ccccc1C1CCCC1 (stereo not drawn)	i	i	i	i	+
COc1ccc(-c2ccc(/C=N/NC(=O)c3cccnc3)o2)c([N+](=O)[O-])c1	i	i	i	i	+
NC(=O)Oc1cccc(OC(N)=O)c1	i	i	i	i	i
CN(/N=C/c1ccc(Cl)cc1Cl)c1ncc(Cl)cc1C(F)(F)F	i	i	i	63	i
COC1=CC(=O)C(O)=C(CCCCCCC/C=C/CCCCCCCC2=C(O)C(=O)C=C(OC)C2=O)C1=O	i	i	51	i	i
O=C(C1CCC(=O)N(C2CCCC2)C1)N1CCN(c2ccc(Cl)cc2)CC1 (stereo not drawn)	i	i	i	i	i
COc1ccc(NC(=O)c2cc(C3CCCCN3C(=O)OCc3ccccc3)on2)c(C)c1 (stereo not drawn)	i	i	i	nt	i
NC(=S)NNC(=S)Nc1ccccc1	i	39	i	i	i
CC(=O)N1Cc2cc(C(=O)NCC(F)(F)F)nc(-c3cccc(-c4cccnc4)c3)c2[C@@H]1CCO	i	i	i	nt	i
Cc1ccc(S(=O)(=O)NN=CC=CC=NNS(=O)(=O)c2ccc(C)cc2)cc1	i	i	i	i	i
CCNC(=O)C1CCCN(Cc2cc(-c3ccccc3)on2)CC1 (stereo not drawn)	i	i	i	nt	i
CN(C)CCCN1C(=O)c2cccc3c(Br)ccc(c23)C1=O	i	24.8	i	i	i
CCCn1c(SCC(=O)Nc2nnc(-c3ccccc3)s2)nnc1-c1ccccn1	i	27	i	i	i
Cc1cn([C@H]2C[C@H](O)[C@@H](CCC(=O)NCCCn3ccnc3)O2)c(=O)[nH]c1=O	i	31.3	i	i	i
CN(C)CCNC(=O)/C(=C/c1ccc(-c2cccc(Cl)c2)o1)NC(=O)c1ccccc1	i	i	i	i	i
O=C1CCCN1CCc1cccc2ccccc12	i	23	i	i	i
O=C(Oc1ccccc1Cl)c1ccc2c(=O)n3c(nc2c1)CCC3	i	i	i	i	i
SMILES	FAS TE block	CendR NRP1 mod	NadD block	CRFBP-R2 block	Myeloid diff 2
CCOC(=O)Cn1c(-c2nonc2NC(=O)c2ccccc2F)nc2ccccc21	i	i	i	i	+
O=C(Nc1ccccn1)c1ccc(C(=O)c2ccccc2)cc1	i	i	i	55.3	i
COc1cc(NC(=O)c2ccc(N)nc2)cc(C(=O)Nc2cccc(C(F)(F)F)c2)c1	i	i	i	i	+!
CCC(CO)Oc1cc(NCc2ccc(C(C)(C)C)cc2)c2ncn(C(C)C)c2c1 (stereo not drawn)	i	i	i	i	i
CC(Sc1ncccn1)C(=O)NC1(C#N)CCCCC1 (stereo not drawn)	i	26	i	i	i
CCC(=O)Nc1nonc1-c1nc2ccccc2n1Cc1ccccc1	i	i	i	i	i
CN(C)c1nc(N)nc(CSc2nnnn2-c2ccc(Cl)cc2)n1	i	i	i	nt	i
O=C(CSC(=S)N1CCOCC1)Nc1ccc(S(=O)(=O)Nc2ncccn2)cc1	i	i	i	i	i
O=C(OCc1nc2ccsc2c(=O)[nH]1)c1cccc(S(=O)(=O)N2CCOCC2)c1	i	i	i	i	i
O=C(N/N=C/c1cc(Br)c(Br)o1)c1cccnc1	i	31	i	i	i
CCN(CC)c1ccc2cc(-c3nc(-c4cc5ccccc5oc4=O)cs3)c(=O)oc2c1	i	i	i	i	+
COc1ccc2c(c1)OC[C@H]1[C@H]2N2C(=O)c3cc(OC)c(OC)cc3NC(=O)[C@@]2(C)[C@H]1c1ccccc1	91.3	i	i	65.2	i
O=C(NCc1cccc(Cl)c1)C1CCC(=O)N(CC2CCCCC2)C1 (stereo not drawn)	i	i	i	86	?
Cc1ccc(CC(=O)N2CCN(S(=O)(=O)c3ccccc3)CC2)cc1C	i	i	i	i	i
CCOc1cccc(-c2nnc3n2N=C(c2cc(OC)ccc2OC)CS3)c1	i	i	i	i	i
N#Cc1ccc(C(=O)N2CCC3CC2c2cc(N4CCCCC4)ccc23)cc1 (stereo not drawn)	i	i	i	i	i
CCCOc1ccc(N2C(=O)CC(NCC(=O)OCC)C2=O)cc1 (stereo not drawn)	i	i	i	i	i
Cc1ccc(C(=O)NCCN2CCOCC2)c(Cl)c1	i	i	i	i	+
CC(C)C(NC(=O)c1ccc(F)cc1)C(=O)N1CCOCC1 (stereo not drawn)	i	i	i	i	i
CCn1nccc1NC(=O)c1csc([C@@H]2O[C@H](CO)[C@H](O)[C@H](O)[C@H]2O)n1	i	i	i	nt	i
CCCCNC1=CC(=O)C(=O)c2ccccc21	i	i	i	i	+
N#C/C(=C(/O)COC(=O)c1ccc(C#N)cc1)c1nc2ccccc2s1	i	i	i	i	+
CCN(CC)S(=O)(=O)c1cccc(C(=O)NC(Cc2c[nH]c3ccccc23)c2nnc3n2CCCCC3)c1 (stereo not drawn)	i	26	i	i	i
COc1cc2c(cc1OC)-c1nc3ccccc3c(=O)n1C(C)(C)C2	i	i	i	i	+
CCCCOc1ccc(/C=C2/Sc3ccccc3C2=O)cc1	i	35	i	i	i
SMILES	FAS TE block	CendR NRP1 mod	NadD block	CRFBP-R2 block	Myeloid diff 2
COc1ccc(CNC(=O)C(c2ccncc2)N(C(=O)Cc2cccs2)c2ccccc2)cc1 (stereo not drawn)	i	i	i	i	i
Cc1cccc(NCC(=O)N/N=C\c2cccc(Oc3ccccc3)c2)c1	i	i	i	i	i
c1ccc(C[C@H]2COc3c4ccccc4nn32)cc1	nt	26	nt	nt	i
COc1cccc(-n2cc(CN(C)Cc3nc(Cc4ccccc4)no3)cn2)c1	i	i	i	i	i
COc1ccc(C2/C(=C(/O)c3ccc(C)cc3)C(=O)C(=O)N2C)cc1 (stereo not drawn)	i	i	i	i	i
Cc1nnc(SCC(=O)Nc2nc(-c3ccccc3)cs2)n1N	i	i	i	i	i
Cc1ccccc1C(=O)NCCN1CCOCC1	i	i	i	i	i
COc1cccc(C2CC(OCCF)=CC(=O)O2)c1 (stereo not drawn)	nt	i	nt	nt	i
CN(Cc1cccnc1)C(=O)CCCc1c[nH]c2ccccc12	i	i	i	i	nt
CCOC(=O)CSc1nc2ccc(Nc3nc(N4CCOCC4)nc(N4CCOCC4)n3)cc2s1	54	i	i	i	i
